Test results from PubChem BioAssay (NCI).
About 83,000 compounds went through this panel and 20% of them were active in at least one assay; those are over-represented in the sample as a whole.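 How to read the values: 0–100, growth inhibition (40 = 60% inhibited); 0, no net growth; -100 to 0, cell death (-40 = 40% of starting cells died; -100 = all dead).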 Calls of active or inactive are those of the source. The calls were made as follows: active = growth percent below 10; inactive = the rest.

The molecules below were run on HL-60(TB) leukemia (assay: NCI-60 one-dose screen, 48 h (100 = growth as untreated, 0 = no growth, -100 = all killed)). Settings: 10 µM unless noted.

With `COc1ccc(C(=O)/C=C/c2ccc(Oc3nc(NCCO)nc(N4CCOCC4)n3)c(OC)c2)cc1` as the molecule, how does the growth read?
Its growth is 15.5% (inactive).

How did the growth turn out when `COc1ccc2c(c1)oc1c3[nH]c4ccccc4c3c3c(c21)C(=O)N(O)C3=O` was run?
The growth was 53.3% (inactive).

`Oc1cccc2ccc(-c3nnc(SCc4ccc(O)c5ncccc45)n3-c3ccccc3)nc12` was tested. Which growth did it give?
The growth was 3.4% (active).

With `COc1cc(OC)c(/C=C/S(=O)(=O)Cc2ccc(OC)c(NC(=O)CCC(=O)NO)c2)c(OC)c1` as the molecule, how does the growth read?
Its growth is -10.8% (active).

For `C#CCOc1ccc(-c2csc(NC(=O)C=C)n2)cc1NS(=O)(=O)c1cccc2c(N(C)C)cccc12`, which growth is on record?
The growth was -4.97% (active).

For `COc1c(N2CC3CCCNC3C2)c(F)cc2c(=O)c(C(=O)N/N=C/c3ccccc3)cn(C3CC3)c12` (stereo not drawn), which growth is on record?
The growth was 73.6% (inactive).

Which growth does the source give for `CCCCCC[n+]1ccc(SCC(=O)n2ccc3ccccc32)c2ccccc21` here?
The growth was 74.8% (inactive).

How did the growth turn out when `COc1ccc(-c2cc(-c3ccc(Cl)cc3)c(C#N)c(=O)n2Cc2ccc(C(=O)O)cc2)cc1` was run?
Its growth is 92.1% (inactive).

Which growth does the source give for `COc1cc(C(=O)c2cc(C(C)=O)c3c(C)cccn23)cc(OC)c1OC` here?
Its growth is 88.9% (inactive).

For `COc1ccccc1/C=C/C=N/NC1=NC2C(S1)N(C)C(=O)N2c1ccccc1` (stereo not drawn), which growth is on record?
Its growth is -25.7% (active).

Which growth does the source give for `NC(=O)c1cccc(C#CCNC[C@H]2C[C@@H](n3ccc4c(Cl)ncnc43)[C@H](O)[C@@H]2O)c1` here?
The growth was 102% (inactive).

Which growth does the source give for `Cn1c(SCC(=O)Nc2ccc(-c3nc4ccc([N+](=O)[O-])cc4[nH]3)cc2)nc2ccccc2c1=O` here?
The growth was 91.1% (inactive).

`O=C1Nc2ccc(Cl)cc2/C1=C/c1ccc(OCC(=O)c2ccc(Br)cc2)cc1` was tested. Which growth did it give?
The growth was 110% (inactive).
